# Screens (PubChem BioAssay)
# GALC G270D up = galactocerebrosidase G270D activity enhancement, cell-based | P54803 | AID 1159614 | 145M-Twi-hGALC-G270D cells (Twitcher mouse brain line with human GALC G270D), HMU-beta-Gal fluorescence, 48 h | Potency, µM (doses to about 57.5 µM), usual class: activators | 45,000 tested, 0.1% active; further: nearly all actives have a fitted effect of over 65% in size
#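 Mutant human GALC (G270D), stably expressed in a Twitcher mouse brain cell line lacking endogenous GALC, is measured in live-treated cells via 6-hexadecanoylamino-4-methylumbelliferyl-β-galactoside hydrolysis (0.1 mM final, pH 5.2) with fluorescent detection.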
# p53null 32C kill = selectivity test: cytotoxicity in p53 null cells, permissive temperature. H1299-neo p53 null cells, ATP luminescence, 24 h, 32C. Potency, µM (highest dose often 46.1 µM), most hits filed as cytotoxic. 55,000 tested, 0.62% active; further: nearly all actives have a fitted effect of over 55% in size
#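 We seeded p53-null H1299-neo cells, incubated them overnight at 37C, and added compounds across a range up to 46 uM. After 24 hours at 32C, ATP reagent was applied for 20 min at room temperature and luminescence recorded.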
# FH mod = Identification of activators of human fumarate hydratase by quantitative high-throughput screening | AID 1347055, 2019 | Potency, µM (doses to about 79.9 µM), hits mostly inhibitors | Fumarate hydratase, mitochondrial (Homo sapiens), P07954 | FH coupled MDH/diaphorase resazurin fluorescence, 15 min | 54,000 tested, 0.22% active; further: the screen sought activators but most active calls are inhibition curves; nearly all actives have a fitted effect of over 45% in size
# NTMT1 inh = inhibitors of human N-terminal methyltransferase NTMT1. 59,000 tested, 2.5% active. Potency, µM (doses to about 114 µM), hits mostly inhibitors. Q9BV86. NTMT1 MTase-Glo SAH luminescence, purified enzyme; further: nearly all actives have a fitted effect of over 65% in size
# Target sequence (Q9BV86 whole entry, looked up): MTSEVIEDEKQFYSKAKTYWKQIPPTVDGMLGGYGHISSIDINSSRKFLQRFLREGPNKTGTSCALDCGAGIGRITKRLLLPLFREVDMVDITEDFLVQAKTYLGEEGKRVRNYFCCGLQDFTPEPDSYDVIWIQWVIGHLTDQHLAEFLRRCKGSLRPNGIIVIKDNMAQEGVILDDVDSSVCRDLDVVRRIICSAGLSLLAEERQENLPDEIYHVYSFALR
# GPR32 ag = activates human resolvin D1 receptor GPR32; 48,000 tested, 2.5% active; CHO-K1 GPR32 beta-arrestin PathHunter luminescence, 90 min; zero percent set by DMSO-only wells; activation, % at 76.9 µM; AID 1346428;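 active means activation of at least 60% and not above a set upper limit, about 1 call in 100 departs from these limits; inconclusive means activation of 40% to 60%, or above that upper limit; inactive means activation under 40%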
# Target sequence (O75388 whole entry, looked up): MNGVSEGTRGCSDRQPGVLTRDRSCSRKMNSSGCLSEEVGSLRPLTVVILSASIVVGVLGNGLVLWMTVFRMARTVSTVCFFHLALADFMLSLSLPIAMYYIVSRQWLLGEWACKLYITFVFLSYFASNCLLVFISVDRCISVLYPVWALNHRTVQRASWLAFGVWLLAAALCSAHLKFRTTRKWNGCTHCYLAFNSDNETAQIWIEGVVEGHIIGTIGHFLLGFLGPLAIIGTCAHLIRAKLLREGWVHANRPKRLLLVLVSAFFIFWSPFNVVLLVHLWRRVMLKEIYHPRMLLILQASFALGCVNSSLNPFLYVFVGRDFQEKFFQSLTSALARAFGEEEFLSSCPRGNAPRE
#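 GPR32 activation in stably transfected CHO-K1 cells, detected as beta-arrestin recruitment by enzyme-fragment complementation. Compound exposure: 90 min, 37 °C.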
# p53null 39C kill = selectivity test: cytotoxicity in p53 null cells, nonpermissive temperature; 55,000 tested, 0.97% active; H1299 p53-null (neo) cells, 39C, ATPlite viability, 24 h; Potency, µM (titrated, usually from 46.1 µM), usual class: cytotoxic; further: nearly all actives have a fitted effect of over 50% in size
#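 Luminescent ATP signal reported cell survival after H1299 lines (neo, p53 null; or p53 A138V) received up to 46 uM compound and 24 hr incubation at 39C.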
# Numbers stand for hits; n = inactive; u = inconclusive; x = not tested or not shown; ! = not active in a repeat; [ ] = another dose, or the depositor's remark. Rows were chosen to be rich in hits. Some 3.9% of all compounds tested hit in one or more screens of this group. Unless noted, the call rests on the fitted dose curve; in most records, active means well fitted curve in the direction sought with a large enough effect; inconclusive means small, poorly fitted or top-dose-only effect, or another doubt; inactive means no such curve, though single readings can be large; an effect the other way counts as inactive or inconclusive.
SMILES,GALC G270D up,p53null 32C kill,FH mod,NTMT1 inh,GPR32 ag,p53null 39C kill
Cc1cccc(NC(=O)Cn2cc(C(=O)c3ccco3)c3ccccc32)c1C,n,n,n,79µM,n,n
Cc1nc(-c2cccc(NC(=O)c3cccs3)c2)cs1,x,n,x,x,x,n
COc1ccccc1-c1nnc(SCC(=O)c2ccc(Cl)cc2)n1-c1ccccc1,n,n,u,n,79.5,n
COc1ccccc1OCc1nc(-c2cccc(C)c2)no1,n,u,n,n,77,u
COc1ccc(-c2cc(C(=O)NCCc3ccccc3)c3c(-c4ccccc4)[nH]nc3n2)cc1,n,n,n,n,n,u
C/C1=C\CCC(C)CCO[C@@H]2O[C@H](CO[C@@H]3OC[C@H](O)[C@H](O)[C@H]3OC1=O)[C@@H](O)[C@H](O)[C@H]2O (stereo partly drawn),x,x,n,n,x,x
Oc1ccc(Br)cc1-c1cc(-c2ccccc2)n[nH]1,x,n,x,x,x,u
COc1ccc(S(=O)(=O)NCc2cccn2Cc2cccc(C)c2)cc1OC,n,n,u,n,n,n
Cc1ccc(C2C=C(c3ccccc3)Nc3nc(NS(=O)(=O)c4ccccc4)nn32)cc1 (stereo not drawn),n,n,n,n,u,n
Fc1cccc(CNc2ncnc3ccc(-c4ccc5c(c4)OCO5)cc23)c1,x,x,x,n,x,x
COc1ccc(C(=O)Nc2ccc(-c3nc4cc(C)ccc4o3)c(O)c2)cc1,n,n,n,n,n,n
COc1cc(Cl)c(C)cc1NC(=O)C1CCN(c2nc3ccccc3n3cccc23)CC1,n,u,n,n,n,32µM
CC(=O)Nc1ccc(C(=O)Nc2ccc(-c3nc4ccccc4[nH]3)cc2)cc1,x,x,x,n,x,x
CCCCN(C)CCCNC(=O)C1CCN(c2nc3ccc(CC)cc3s2)CC1,n,u,n,u,n,13µM
Cc1ccc(C(=O)NCC(c2cccs2)S(=O)(=O)c2cccs2)cc1 (stereo not drawn),n,n,u,n,74.2,n
Fc1ccc(Cc2cn3cc(-c4ccccc4)nc3s2)cc1,n,4.47µM,n,n,n,2µM
Cc1ccc2oc(-c3ccc(NC(=O)CCC(=O)O)cc3)nc2c1,n,12.6µM,n,n,n,u
CC(=O)O/N=C1\C(=O)N(Cc2cc(Cl)ccc2Cl)c2ccc(Cl)cc21,x,x,x,n,x,x
O=C(Nc1noc2ccccc12)c1c(F)cccc1F,n,u,n,u,n,10µM
CCC(=C(c1ccc(O)cc1)c1ccc(OCCNC)cc1)c1ccccc1,x,x,n,24.1µM,x,x
O=C(Nc1ccccc1-c1cn2c(CN3CCNCC3)csc2n1)c1cnc2ccccc2n1,x,x,u,3.5µM!,x,x
COc1ccc(CNC(=O)C2CCN(C(=O)c3cnn(-c4ccccc4)c3-n3cccc3)CC2)cc1,n,n,n,89.1µM,n,n
Cc1ccccc1-c1nc(CS(=O)(=O)CC(=O)NCc2cccc(Cl)c2)c(C)o1,n,n,n,89µM,n,n
C=C1[C@H](OC(=O)/C=C(\C)CC)C[C@@H](C(C)C)[C@@H]2[C@H]([C@@H](C)OC(C)=O)C(=O)C[C@@H]12,x,x,x,n,x,x
O=C(Nc1ccc(NC(=O)c2cc3ccccc3o2)cc1)c1ccccc1,n,n,n,n,n,n
SMILES,GALC G270D up,p53null 32C kill,FH mod,NTMT1 inh,GPR32 ag,p53null 39C kill
Cc1ccc(S(=O)(=O)n2cc(C(=O)Nc3ccc(-c4ccccc4)cc3)c3ccccc32)cc1,x,x,x,n,x,x
CCCCOc1ccc(NC(=O)Cn2nnnc2-c2ccccc2F)cc1,n,n,n,n,n,n
CCOC(=O)C1CCN(C(=O)C(C)(C)NC(=O)Nc2ccc(C#N)cc2)CC1,x,x,x,n,x,x
Cc1ccc(OCCSc2nc(-c3ccccc3C)nc3cc(=O)[nH]n23)cc1Cl,n,n,u,n,u,25.1µM
CC(C)(NC(=O)Nc1ccccc1Cl)C(=O)N1CCC(C(=O)O)CC1,x,x,x,n,x,x
Cc1cc(N2CCN(C)CC2)nc2ccc(NC(=O)Nc3ccc(Cl)cc3)cc12,n,n,n,n,118,n
COc1c2cc(c(O[C@@H]3O[C@H](CO)[C@@H](O)[C@H](O)[C@H]3O)c1OC)CCCCC(O)CCc1ccc(O)c-2c1 (stereo partly drawn),x,x,n,u,x,x
Fc1ccc(-c2cn3cc(Cc4ccccc4)sc3n2)cc1,n,u,n,n,n,u
COc1ccc(-c2cn3nc(N4CCC(C(=O)Nc5cccc(Cl)c5)CC4)sc3n2)cc1,n,n,n,n,78,n
Cc1ccc(C(=O)Nc2ccc3oc(-c4ccccc4C)nc3c2)cc1,n,n,n,n,75.9,n
COC(=O)C1=COC(O[C@@H]2O[C@H](CO)[C@@H](O)[C@H](O)[C@H]2O)/C(=C\COC(=O)c2ccc(OC3OC(CO)C(O)C(O)C3O)c(OC)c2)C1CC(=O)OCCc1ccc(O)cc1 (stereo partly drawn),x,x,n,n[12.6 µM],x,x
COc1cc(C2c3c(-c4ccc(C)cc4)n[nH]c3C(=O)N2c2ccc(F)cc2)ccc1O (stereo not drawn),n,n,u,n,104,n
Cc1ccc(S(=O)(=O)Nc2nc3n(n2)C(c2ccc(Cl)cc2)C=C(c2ccccc2)N3)cc1 (stereo not drawn),n,n,u,35µM,89,n
CCc1nc(SC)ncc1C(=O)N1CCN(c2cc(C)ccc2C)CC1,n,n,n,89µM,n,n
Cc1ccc(NC(=O)Cn2cc(S(=O)(=O)NC(C)C)c(S(=O)(=O)NC(C)C)c2)cc1Cl,n,n,u,n,69,n
Cc1ccc2oc(-c3cc(NC(=O)CC(C)C)ccc3Cl)nc2c1,x,n,x,x,n,n
CCOc1ccc(Nc2ncnc3c2nc2n3CCCC2)cc1,n,n,n,u,n,n
COc1ccc(-c2cn3cccnc3n2)cc1NC(=O)Nc1cc(C)ccc1C,n,u,n,u,n,16µM
CC(C)(C)C(=O)Nc1ccc(-c2nc3ccc(NC(=O)C(C)(C)C)cc3[nH]2)cc1,n,12.6µM,n,n,n,3.98µM
O=C(NCCn1cc(SCc2ccccc2F)c2ccccc21)c1cccs1,n,x,u,n,67,x
COc1ccc2cc1Oc1ccc(cc1)CC1c3cc(c(OC)cc3CCN1C)Oc1c(OC)c(OC)c(OC)c3c1C(C2)N(C)CC3 (stereo not drawn),x,x,n,39.8µM,x,x
CC1=CC2/C=C(\C)CCC(O)C/C=C/C(=O)OC23C(=O)NC(CC(C)C)C3C1C (stereo not drawn),x,x,n,n,x,x
O=C(c1cc(O)c(O)c(O)c1)c1ccc(O)c(O)c1O,n,x,u,32µM,n,x
Cc1ccc(OCCn2c(CCNC(=O)CCc3ccccc3Br)nc3ccccc32)cc1,x,x,x,n,x,x
Cc1cccc(C(=O)NNc2ncnc3c2cnn3-c2ccc(C)cc2C)c1,n,n,n,u,113.2,n
CC1=C2C(=O)O[C@@H](c3ccoc3)[C@]2(C)CCC1,x,x,n,n,x,x
